Reference: PubChem BioAssay (NCI)
The panel holds about 83,000 compounds, 20% with a hit somewhere; the sample as a whole holds those more often.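 Treatment: one concentration, 48 hours, 96-well format. Scoring: percent growth, with anything below 10 considered active.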 A number with no mark means an inactive call. The source made the active and inactive calls.

What was measured:
Experiment in all cases: NCI-60 one-dose screen, 48 h (100 = growth as untreated, 0 = no growth, -100 = all killed)
Conditions in all cases: 10 µM unless noted
SK-MEL-2 melanoma = test system: SK-MEL-2 melanoma
SN12C renal = test system: SN12C renal
UO-31 renal = test system: UO-31 renal
TK-10 renal = test system: TK-10 renal
ACHN renal = test system: ACHN renal
CAKI-1 renal = test system: CAKI-1 renal
A498 renal = test system: A498 renal
MOLT-4 leukemia = test system: MOLT-4 leukemia
SR leukemia = test system: SR leukemia
RPMI-8226 leukemia = test system: RPMI-8226 leukemia
OVCAR-8 ovarian = test system: OVCAR-8 ovarian
OVCAR-5 ovarian = test system: OVCAR-5 ovarian
OVCAR-4 ovarian = test system: OVCAR-4 ovarian
SK-OV-3 ovarian = test system: SK-OV-3 ovarian
IGROV1 ovarian = test system: IGROV1 ovarian
OVCAR-3 ovarian = test system: OVCAR-3 ovarian
HS 578T breast = test system: HS 578T breast
NCI/ADR-RES ovarian = test system: NCI/ADR-RES ovarian
CCRF-CEM leukemia = test system: CCRF-CEM leukemia

SMILES | growth (SK-MEL-2 melanoma) | growth (SN12C renal) | growth (UO-31 renal) | growth (TK-10 renal) | growth (ACHN renal) | growth (CAKI-1 renal) | growth (A498 renal) | growth (MOLT-4 leukemia) | growth (SR leukemia) | growth (RPMI-8226 leukemia) | growth (OVCAR-8 ovarian) | growth (OVCAR-5 ovarian) | growth (OVCAR-4 ovarian) | growth (SK-OV-3 ovarian) | growth (IGROV1 ovarian) | growth (OVCAR-3 ovarian) | growth (HS 578T breast) | growth (NCI/ADR-RES ovarian) | growth (CCRF-CEM leukemia)
COC(=O)[C@H](CCCCNC(=O)OCc1ccccc1)NC(=O)[C@@H](NC(=O)Nc1cc(C(F)(F)F)cc(C(F)(F)F)c1)C(C)C | -77.3% [100 µM] (active) | -88.3% [100 µM] (active) | -88.6% [100 µM] (active) | -44% [100 µM] (active) | -99.4% [100 µM] (active) | -36.3% [100 µM] (active) | -5.02% [100 µM] (active) | -7.72% [100 µM] (active) | -23.3% [100 µM] (active) | -20.6% [100 µM] (active) | -22.1% [100 µM] (active) | 41.6% [100 µM] | -68.8% [100 µM] (active) | -23.4% [100 µM] (active) | -61% [100 µM] (active) | -92.5% [100 µM] (active) | -1.7% [100 µM] (active) | 60.4% [100 µM] | 
FCc1ncc(-c2ccc(C(F)(F)F)cc2)c(NC2CCCCCC2)n1 | -40.8% [100 µM] (active) | -30.3% [100 µM] (active) | 11.1% [100 µM] | 38% [100 µM] | 8.81% [100 µM] (active) | 0.556% [100 µM] (active) | -19.4% [100 µM] (active) | -20.3% [100 µM] (active) | -18% [100 µM] (active) | 4.24% [100 µM] (active) | 15.8% [100 µM] | 32.7% [100 µM] | 27.2% [100 µM] | 46.1% [100 µM] | 27.2% [100 µM] | -85% [100 µM] (active) | 41.4% [100 µM] | 18.4% [100 µM] | 
FC(F)(F)c1ccc(-c2cnc(-c3nn[nH]n3)nc2NC2CCCCCC2)cc1 | 47.3% [50 µM] | 50.9% [50 µM] | 38.2% [50 µM] | 105% [50 µM] | 68.9% [50 µM] | 36.8% [50 µM] | 61.5% [50 µM] | 25.4% [50 µM] | 15.1% [50 µM] | 34.5% [50 µM] | 42.4% [50 µM] | 101% [50 µM] | 60.8% [50 µM] | 86.1% [50 µM] | 52.7% [50 µM] | 31% [50 µM] |  | 30.8% [50 µM] | 
CC(NNC(=S)N1CCCCCC1)c1ccc2ccccc2n1 (stereo not drawn) | 90.2% | 37.3% | 9.9% (active) | 41.9% | 16.7% | -9.22% (active) | 71.1% | 28.3% | 34.5% | 56.1% | 18.1% | 50.3% | 30.2% | 50.9% | 19.3% | 47.4% | 78.5% | 20.8% | 
Cc1ccc(-c2c3c(N)c4c(nc3nc3c2c(C)nn3-c2ccccc2)CCC4)cc1 | 88.6% | 94.1% | 50.5% | 100% | 12% | 99.2% | 107% | 60.9% | 6.66% (active) | 85.6% | 88% | 94.7% | 124% | 96.4% | 96.3% | 102% | 87.9% | 85.7% | 
CC(C)CNc1nc(N=[N+]=[N-])nc(NCC(C)C)n1 | 71.9% [100 µM] | 70.8% [100 µM] | 47.3% [100 µM] | 77.5% [100 µM] | 53.6% [100 µM] | 4.03% [100 µM] (active) | 35.5% [100 µM] |  | -7.86% [100 µM] (active) | 33.1% [100 µM] | 57.3% [100 µM] | 75% [100 µM] | 52.7% [100 µM] | 83.7% [100 µM] | 70.9% [100 µM] | 60.1% [100 µM] | 61.1% [100 µM] | 54.1% [100 µM] | 
COc1cccc(CCN2C(=O)CCC3=C2CCC3=O)c1 | 145% | 99.4% | 85.7% | 107% | 99.8% | 98% | 114% | 105% | 102% | 98.1% | 108% | 104% | 104% | 102% | 103% | 114% | 130% | 104% | 
COc1ccc(OC)c2c1CCC1(C2)NC(=O)NC1=O (stereo not drawn) | 118% | 97.3% | 82.3% | 114% | 103% | 91.3% | 104% | 104% | 102% | 102% | 97.8% | 101% | 101% | 102% | 110% | 126% | 85.6% | 102% | 
NS(=O)(=O)c1ccc(-n2nc(-c3ccc(Br)cc3)ccc2=O)cc1 | 66.6% [100 µM] | 70.9% [100 µM] | 89.2% [100 µM] | 22.2% [100 µM] | 70.8% [100 µM] | 75.1% [100 µM] | 40.6% [100 µM] | 92.6% [100 µM] | 21.1% [100 µM] | 85.7% [100 µM] | 88.2% [100 µM] | 94.7% [100 µM] | 89.4% [100 µM] | 25% [100 µM] | 50.2% [100 µM] |  |  | 57% [100 µM] | 
CCCCCc1c(C)[nH]c(/C=C2\N=C(c3ccc[nH]3)C=C2OCc2ccccc2)c1C | -75% [100 µM] (active) | -77% [100 µM] (active) | -93.6% [100 µM] (active) | -81.3% [100 µM] (active) | -91.5% [100 µM] (active) | -74.4% [100 µM] (active) | -79.2% [100 µM] (active) | -57.8% [100 µM] (active) | -26.1% [100 µM] (active) | -46.2% [100 µM] (active) | -64.2% [100 µM] (active) | -98% [100 µM] (active) | -89.3% [100 µM] (active) | -97.1% [100 µM] (active) | -66% [100 µM] (active) | -89% [100 µM] (active) |  | -48.5% [100 µM] (active) | 
O=C(Nc1ccc(Cl)cc1)Nc1nc2ccc(OC(F)(F)F)cc2o1 | 131% | 92.5% | 87.9% | 92.9% | 89.4% | 92.7% | 119% | 76.4% |  |  | 85.4% | 95.9% | 83.7% | 103% | 130% | 74.3% | 143% | 95% | 80.1%
Cc1ccc(C2=Nc3c(ccc4c(C)c(C)c(=O)oc34)OC2)cc1 | 95.8% | 98.7% | 82.6% | 108% | 99.1% | 92.2% | 110% | 101% | 103% | 94.4% | 98.6% | 103% | 116% | 106% | 98.5% | 107% | 110% | 97.3% | 
CCCCCc1c(C)[nH]c(/C=C2\N=C(c3ccc[nH]3)C=C2Oc2ccccc2)c1C | -63.3% [100 µM] (active) | -63.4% [100 µM] (active) | -70.1% [100 µM] (active) | -62% [100 µM] (active) | -61% [100 µM] (active) | -62.8% [100 µM] (active) | -75.3% [100 µM] (active) | -40.2% [100 µM] (active) | 8.8% [100 µM] (active) | -31.5% [100 µM] (active) | -90.2% [100 µM] (active) | -99.8% [100 µM] (active) | -74.7% [100 µM] (active) | -54.7% [100 µM] (active) | -31.6% [100 µM] (active) | -93.4% [100 µM] (active) | -7.4% [100 µM] (active) | -77.1% [100 µM] (active) | 
CCn1cnc(C[C@H](NC(=O)[C@H](CCCCNC(=O)Nc2cc(C(F)(F)F)cc(C(F)(F)F)c2)NC(=O)Nc2cc(C(F)(F)F)cc(C(F)(F)F)c2)C(=O)OC)c1 | -100% [100 µM] (active) | -6.45% [100 µM] (active) | 49.4% [100 µM] | -36.5% [100 µM] (active) | -40.4% [100 µM] (active) | 68.4% [100 µM] | -52.4% [100 µM] (active) | -33.8% [100 µM] (active) | -29% [100 µM] (active) | -42.4% [100 µM] (active) | -9.32% [100 µM] (active) | -67.9% [100 µM] (active) | -17.2% [100 µM] (active) | -23.7% [100 µM] (active) | -23.5% [100 µM] (active) | -90.2% [100 µM] (active) | -7.06% [100 µM] (active) | 51.5% [100 µM] | 
CCCCCCCCCCCCCCCCCC1=NC(C)(CO)CO1 (stereo not drawn) | 91.3% | 94.2% | 76.3% | 87.1% | 91% | 85.5% | 104% | 93.8% | 118% | 86.7% | 97.6% | 90.5% |  | 97.8% | 101% | 95.3% | 92.5% | 85.8% | 
